This excerpt belongs to a sample that is enriched for the strongest signals.
B1: MD-2 (Homo sapiens) (protein)
chain: MLPFLFFSTLFSSIFTEAQKQYWVCNSSDASISYTYCDKMQYPISINVNPCIELKGSKGLLHIFYIPRRDLKQLYFNLYITVNTMNLPKRKEVICRGSDDDYSFCRALKGETVNTTISFSFKGIKFSKGKYKCVVEAISGSPEEMLFCLEFVILHQPNSN
B2: E-Selectin (Mus musculus), Q00690 (protein)
chain: MNASRFLSALVFVLLAGESTAWYYNASSELMTYDEASAYCQRDYTHLVAIQNKEEINYLNSNLKHSPSYYWIGIRKVNNVWIWVGTGKPLTEEAQNWAPGEPNNKQRNEDCVEIYIQRTKDSGMWNDERCNKKKLALCYTASCTNASCSGHGECIETINSYTCKCHPGFLGPNCEQAVTCKPQEHPDYGSLNCSHPFGPFSYNSSCSFGCKRGYLPSSMETTVRCTSSGEWSAPAPACHVVECEALTHPAHGIRKCSSNPGSYPWNTTCTFDCVEGYRRVGAQNLQCTSSGIWDNETPSCKAVTCDAIPQPQNGFVSCSHSTAGELAFKSSCNFTCEQSFTLQGPAQVECSAQGQWTPQIPVCKAVQCEALSAPQQGNMKCLPSASGPFQNGSSCEFSCEEGFELKGSRRLQCGPRGEWDSKKPTCSAVKCDDVPRPQNGVMECAHATTGEFTYKSSCAFQCNEGFSLHGSAQLECTSQGKWTQEVPSCQVVQCPSLDVPGKMNMSCSGTAVFGTVCEFTCPDDWTLNGSAVLTCGATGRWSGMPPTCEAPVSPTRPLVVALSAAGTSLLTSSSLLYLLMRYFRKKAKKFVPASSCQSLQSFENYHVPSYNV

Columns and labels:
Experiment in all cases: glycan array binding signal (z-score within array); higher = stronger binding
Conditions in all cases: glycan notation: IUPAC condensed, linker removed
[1] = target: Fuc(a1-2)Gal(b1-4)GlcNAc(b1-3)Gal(b1-4)GlcNAc(b1-3)Gal(b1-4)GlcNAc
Summary of the method: (§1)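 Glycan array data came from 3228 arrays in the Consortium for Functional Glycomics database, and only arrays with an available protein sequence were kept. Glycan names were put into IUPAC-condensed notation, and columns mapping to the same glycan were averaged. The binding signal is a within-array Z-score, averaged across arrays of one protein sequence run at different concentrations or buffers and across linkers. A negative Z-score can be read as non-binding.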

[2] = target: Fuc(a1-3)[Gal(b1-4)]GlcNAc(b1-4)Gal(b1-4)[Fuc(a1-3)]GlcNAc(b1-4)Gal(b1-4)[Fuc(a1-3)]GlcNAc
Summary of the method: as §1

[3] = target: Gal(b1-4)GlcNAc(b1-3)[GlcNAc(b1-6)]Gal(b1-4)GlcNAc
Summary of the method: as §1

Gal3S(b1-3)GalNAc = target: Gal3S(b1-3)GalNAc
Summary of the method: as §1

Gal3S4S(b1-4)GlcNAc = target: Gal3S4S(b1-4)GlcNAc
Summary of the method: as §1

Gal3S6S(b1-4)GlcNAc6S = target: Gal3S6S(b1-4)GlcNAc6S
Summary of the method: as §1

Gal6S(b1-4)Glc6S = target: Gal6S(b1-4)Glc6S
Summary of the method: as §1

GalNAc(b1-3)Gal = target: GalNAc(b1-3)Gal
Summary of the method: as §1

[4] = target: GlcNAc(a1-6)Gal(b1-4)GlcNAc
Summary of the method: as §1

[5] = target: GlcNAc(b1-2)Man(a1-3)[GlcNAc(b1-2)Man(a1-6)]Man(b1-4)GlcNAc(b1-4)GlcNAc
Summary of the method: as §1

[6] = target: GlcNAc(b1-3)Gal(b1-3)GalNAc
Summary of the method: as §1

[7] = target: GlcNAc(b1-4)GlcNAc(b1-4)GlcNAc(b1-4)GlcNAc(b1-4)GlcNAc
Summary of the method: as §1

[8] = target: GlcNAc(b1-4)GlcNAc(b1-4)GlcNAc(b1-4)GlcNAc(b1-4)GlcNAc(b1-4)GlcNAc
Summary of the method: as §1

Man(a1-2)Man(a1-3)Man = target: Man(a1-2)Man(a1-3)Man
Summary of the method: as §1

[9] = target: Man(a1-3)[Man(a1-6)]Man(a1-6)[Man(a1-3)]Man(b1-4)GlcNAc(b1-4)GlcNAc
Summary of the method: as §1

Man(a1-6)Man = target: Man(a1-6)Man
Summary of the method: as §1

Neu5Ac(a2-3)Gal(b1-4)Glc = target: Neu5Ac(a2-3)Gal(b1-4)Glc
Summary of the method: as §1

[10] = target: Neu5Ac(a2-3)Gal(b1-4)[Fuc(a1-3)]GlcNAc(b1-3)Gal
Summary of the method: as §1

[11] = target: Neu5Ac(a2-6)Gal(b1-4)GlcNAc(b1-2)Man(a1-3)[GlcNAc(b1-2)Man(b1-4)GlcNAc(b1-2)Man(a1-6)]Man(b1-4)GlcNAc(b1-4)GlcNAc
Summary of the method: as §1

[12] = target: Neu5Ac(a2-6)Gal(b1-4)GlcNAc(b1-2)Man(a1-3)[Neu5Ac(a2-6)Gal(b1-4)GlcNAc(b1-2)Man(a1-6)]Man(b1-4)GlcNAc(b1-4)GlcNAc
Summary of the method: as §1

[13] = target: Neu5Gc(a2-3)Gal(b1-4)GlcNAc
Summary of the method: as §1

[14] = target: Fuc(a1-2)[GalNAc(a1-4)]Gal(b1-4)GlcNAc
Summary of the method: as §1

[15] = target: Fuc(a1-3)[Gal(b1-4)]GlcNAc(b1-4)Gal(b1-4)[Fuc(a1-3)]GlcNAc
Summary of the method: as §1

[16] = target: Fuc(a1-3)[Gal3S(b1-4)]Glc6S
Summary of the method: as §1

[17] = target: Fuc(a1-3)[Gal3S(b1-4)]GlcNAc6S
Summary of the method: as §1

[18] = target: Gal(b1-4)GlcNAc(b1-3)GalNAc
Summary of the method: as §1

[19] = target: Gal3S(b1-3)[Fuc(a1-4)]GlcNAc
Summary of the method: as §1

[20] = target: GlcNAc(b1-3)[GlcNAc(b1-6)]GalNAc
Summary of the method: as §1

GlcNAc(b1-6)GalNAc = target: GlcNAc(b1-6)GalNAc
Summary of the method: as §1

[21] = target: Man(a1-3)[Man(a1-6)]Man(b1-4)GlcNAc(b1-4)GlcNAc
Summary of the method: as §1

Neu5Ac(a2-3)Gal = target: Neu5Ac(a2-3)Gal
Summary of the method: as §1

[22] = target: Neu5Ac(a2-3)Gal(b1-3)[Fuc(a1-4)]GlcNAc
Summary of the method: as §1

[23] = target: Neu5Ac(a2-3)Gal(b1-4)GlcNAc
Summary of the method: as §1

[24] = target: Neu5Ac(a2-3)Gal(b1-4)GlcNAc(b1-3)Gal(b1-4)GlcNAc(b1-3)Gal(b1-4)GlcNAc
Summary of the method: as §1

[25] = target: Neu5Ac(a2-3)Gal(b1-4)[Fuc(a1-3)]GlcNAc(b1-3)Gal(b1-4)[Fuc(a1-3)]GlcNAc(b1-3)Gal(b1-4)[Fuc(a1-3)]GlcNAc
Summary of the method: as §1

[26] = target: Neu5Ac(a2-3)Gal(b1-4)[Fuc(a1-3)]GlcNAc6S
Summary of the method: as §1

[27] = target: Neu5Gc(a2-3)Gal(b1-3)[Fuc(a1-4)]GlcNAc
Summary of the method: as §1

Binder	glycan array binding signal (z-score) [1]	glycan array binding signal (z-score) [2]	glycan array binding signal (z-score) [3]	glycan array binding signal (z-score) (Gal3S(b1-3)GalNAc)	glycan array binding signal (z-score) (Gal3S4S(b1-4)GlcNAc)	glycan array binding signal (z-score) (Gal3S6S(b1-4)GlcNAc6S)	glycan array binding signal (z-score) (Gal6S(b1-4)Glc6S)	glycan array binding signal (z-score) (GalNAc(b1-3)Gal)	glycan array binding signal (z-score) [4]	glycan array binding signal (z-score) [5]	glycan array binding signal (z-score) [6]	glycan array binding signal (z-score) [7]	glycan array binding signal (z-score) [8]	glycan array binding signal (z-score) (Man(a1-2)Man(a1-3)Man)	glycan array binding signal (z-score) [9]	glycan array binding signal (z-score) (Man(a1-6)Man)	glycan array binding signal (z-score) (Neu5Ac(a2-3)Gal(b1-4)Glc)	glycan array binding signal (z-score) [10]	glycan array binding signal (z-score) [11]	glycan array binding signal (z-score) [12]	glycan array binding signal (z-score) [13]	glycan array binding signal (z-score) [14]	glycan array binding signal (z-score) [15]	glycan array binding signal (z-score) [16]	glycan array binding signal (z-score) [17]	glycan array binding signal (z-score) [18]	glycan array binding signal (z-score) [19]	glycan array binding signal (z-score) [20]	glycan array binding signal (z-score) (GlcNAc(b1-6)GalNAc)	glycan array binding signal (z-score) [21]	glycan array binding signal (z-score) (Neu5Ac(a2-3)Gal)	glycan array binding signal (z-score) [22]	glycan array binding signal (z-score) [23]	glycan array binding signal (z-score) [24]	glycan array binding signal (z-score) [25]	glycan array binding signal (z-score) [26]	glycan array binding signal (z-score) [27]
B1	0.156	-0.473	-0.262	-0.242	3.89	6.6	6.38	-0.354	-0.163	-0.316	-0.326	4.23	5.59	-0.386	0.116	0.081	-0.127	-0.504	-0.331	-0.321	-0.291																
B2	-0.255																					-0.301	0.598	5.1	2.52	-0.338	4.55	-0.279	-0.272	-0.288	-0.277	4.47	-0.333	-0.184	3.13	3.24	4.57
